This is a sample that favours compounds with a hit; in the whole collection about 21% have one here.
Pf growth 96h: Primary qHTS for delayed death inhibitors of the malarial parasite plastid, 96 hour incubation. Potency, µM (series often up to 28.7 µM), without a hit: top-dose activity change, negative = inhibition, hits mostly inhibitors. P. falciparum luciferase reporter growth, 96 h. 320,000 tested, 6.9% active; note: potency is the fitted concentration of half-maximal effect; % is set by controls: 0 for no effect and ±100 for the full control effect
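P. falciparum expressing integrated firefly luciferase, in erythrocytes at 2% hematocrit, 0.05% parasitemia, incubated with compounds 96 h at 37 C, 5% CO2. Growth inhibition read as loss of luminescence; two-generation exposure targets delayed-death apicoplast inhibitors.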
HCMV inh: qHTS Assay for inhibitors of the human cytomegalovirus (HCMV); HFF cells, HCMV-luciferase reporter, 72 h; active compounds read low; activity change, negative = inhibition, % at 57.5 µM; 410,000 tested, 4.5% active; AID 1259415, 2018; in the data active = activity change below about -60%; inconclusive = no clear call, values can overlap the other calls; inactive = above about -39%; note: % is set by controls: 0 for no effect and ±100 for the full control effect
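Cell-based, HFFs, 1000 cells/well, 16 h 37C; cpds in DMSO + HCMV-luc, MOI 1 PFU/cell; 72 h 37C; OneGlo luminescence after 5 min RT; norm. to buffer vs Salinomycin 10uM.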
HCV inh: qHTS Assay for Inhibitors of Hepatitis C Virus (HCV). Huh7.5.1 HCVcc-Cre infection, luciferase reporter, 44 h. 340,000 tested, 3.4% active. Potency, µM (series often up to 41.8 µM), for inactives: at the highest dose activity change, negative = inhibition, usual class: inhibitors; note: potency is the fitted concentration of half-maximal effect; % is set by controls: 0 for no effect and ±100 for the full control effect
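Infectious HCV cell culture screen: compound-treated cells (1,000/well, pre-plated 4 h) are infected with HCVcc-Cre at roughly 0.5 moi and grown 44 h. Infection is quantified by luciferase signal after 15 min substrate incubation at room temperature.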
Pf growth 48h: Primary qHTS for delayed death inhibitors of the malarial parasite plastid, 48 hour incubation; AID 504832, 2011; 310,000 tested, 5.9% active; Potency, µM (top dose mostly 28.7 µM), without a hit: at the highest dose activity change, negative = inhibition, actives largely listed as inhibitors; P. falciparum luciferase growth in erythrocytes, 48 h; note: potency is the fitted concentration of half-maximal effect; % is set by controls: 0 for no effect and ±100 for the full control effect
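Growth was read as firefly luciferase luminescence after a 48 h, 37 C, 5% CO2 exposure of compounds to reporter-bearing P. falciparum cultures (0.1% parasitemia, 2% hematocrit final) in Albumax-supplemented RPMI 1640.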
CHX counter: Cycloheximide Counterscreen for Small Molecule Inhibitors of Shiga Toxin. cell reporter, cycloheximide protein synthesis inhibition counterscreen. max response, %. 300,000 tested, 12% active. AID 2314, 2010; in the data active = max response mostly above about 13%, no sharp cut-off; inactive = mostly below about 14%; note: read at 38.3 µM for the half of the compounds with a filed dose; 0% is about no effect
Shiga toxin inh: A qHTS for Small Molecule Inhibitors of Shiga Toxin; Vero cells, Shiga toxin protein synthesis inhibition reporter; inhibition, % at 38.7 µM; 290,000 tested, 9.2% active; in the data active = inhibition mostly above about 28%, no sharp cut-off; inactive = mostly below about 43%; note: 0% is about no effect
Active calls of the source: *; ? = inconclusive; · = no result shown; [ ] = another dose, or the depositor's remark. Unless noted, calls come from the whole dose curve; as a rule, active = well fitted inhibition curve with a large enough effect; inconclusive = small, poorly fitted or top-dose-only effect, or another doubt; inactive = no such curve, though single readings can be large or run the other way.

SMILES	Pf growth 96h	HCMV inh	HCV inh	Pf growth 48h	CHX counter	Shiga toxin inh
COc1cccc2cc(C(=O)NCc3ccc(C)cc3)c(=O)oc12	13%	·	20%	7%	11	2
COc1cc(C(=O)Nc2cccc(-c3nc4ncccc4o3)c2C)cc(OC)c1OC	?	-106*	?	7%	-7	-3
Cc1nc(N2CCCCC2)nc(N2CCCCC2)c1C=O	?	-33	-16%	?	-6	-3
Cc1ccc([C@H]2N[C@]3(CCCN(CC4CCCCC4)C3=O)[C@H]3C(=O)N(C)C(=O)[C@@H]23)cc1	·	8	·	·	·	·
COC(=O)CCCn1cc(CN2CC(N3CCN(C)CC3)CS2(=O)=O)nn1 (stereo not drawn)	·	-14	·	·	·	·
COC(=O)c1c(NC(=O)CC2SC(N)=NC2=O)sc2c1CCC(C)C2 (stereo not drawn)	3.7µM*	-34	?	5%	-1	-11
CC1C2CCC3C4CC=C5CC(N(C)C)CC[C@@]5(C)C4CC[C@@]32CN1C (stereo partly drawn)	?	·	·	15µM*	·	·
Cc1cc(=O)n2nc(-c3ccccc3)sc2n1	·	67	-3%	101%	38*	61*
O=C(NCCc1ccccc1F)C1CCC(=O)N(Cc2ccccc2F)C1 (stereo not drawn)	51%	0	-11%	20%	18*	25*
COc1ccc(N2CCN(C(=O)CSc3nnc(-c4cc5ccccc5cc4O)n3C)CC2)cc1	107%	-67*	?	?	-2	14
COc1ccccc1C(=O)NCC(=O)n1nc(C)cc1C	13µM*	-3	4%	7%	-1	-7
Cc1oc(-c2ccccc2F)nc1CS(=O)(=O)CC(=O)N1CCN(Cc2ccccc2)CC1	?	-20	?	-25%	-4	-10
CC(Oc1ccccc1)C(=O)Nc1cc(Cl)ccc1-n1cncn1 (stereo not drawn)	2.3µM*	0	?	3.7µM*	·	·
COc1ccc(/C=C/C(=O)c2ccc(Cl)s2)cc1O	14%	15	-5%	·	24*	60
Cc1ccccc1OCCNc1cc(N2CCN(CCO)CC2)ccc1[N+](=O)[O-]	7%	-38	?	?	-2	-7
COc1ccc(-c2nnc(SCC(N)=O)n2N)cc1	?	10	14%	33%	1	25
COCCn1c(=NC(=O)c2ccc3c(c2)OCCO3)sc2cc(C(=O)OC)ccc21	·	67	·	·	·	·
C/C(=N\Nc1ccc([N+](=O)[O-])cc1[N+](=O)[O-])C(C)C(C)C (stereo not drawn)	?	-25	?	-4%	-3	10
O=C(c1cc(C2CC2)nn1-c1ccccc1)N1CCN(Cc2c(F)cccc2Cl)CC1	?	-1	?	?	·	·
CCCN(CC(=O)Nc1ccc(F)c(F)c1F)C(=O)Cc1ccc(OC)c(S(=O)(=O)N2CCOCC2)c1	·	21	-16%	·	·	·
CCOC(=O)c1c(C)[nH]c(C2=NNC(=Nc3ccc(OCC)cc3)SC2)c1C	15µM*	8	?	?	13*	4
Fc1ccc(-c2cc(-c3nc(-c4ccc(Cl)cc4)no3)[nH]n2)cc1	·	-8	·	·	·	·
CCc1cc2c(=O)n(CCC(C)C)c(=S)[nH]c2s1	27%	-22	-9%	7%	-1	-4
CCn1c(=O)sc2cc(NS(=O)(=O)c3ccc(F)c(C)c3)ccc21	·	3	·	·	·	·
O=c1cc(/C=C/c2cccs2)[nH]c2ccccc12	·	-85*	?	9.3µM*	18	52
SMILES	Pf growth 96h	HCMV inh	HCV inh	Pf growth 48h	CHX counter	Shiga toxin inh
CCN(CC)S(=O)(=O)c1ccc2c(c1)nc(SCC(N)=O)n2-c1ccc(OC)cc1	?	-30	-17%	·	0	-9
Cc1cccc(NC(=O)CNC(=O)CN2C(=O)NC3(CCCc4ccccc43)C2=O)c1C (stereo not drawn)	19%	29	-2%	3%	·	·
O=C(Nc1nc2ccsc2c(=O)s1)C1CCC1	36%	-27	16%	17%	41*	55*
Cc1ccc2c(c1)N(C(=O)CCC(=O)NCCN1CCOCC1)CC(C)O2 (stereo not drawn)	13%	19	10%	1%	-3	9
Cc1cccc(N(C(=O)Cn2nnc3ccccc32)C(C(=O)NC(C)(C)C)c2ccsc2)c1C (stereo not drawn)	?	?	-3%	?	5	22
CC(=O)c1ccc(-c2ccc(C(=O)N3CCN(c4ccc(F)cc4)CC3)o2)cc1	12µM*	-9	?	-11%	21*	19
CC(C)(C)[C@@H]1C=C(C(=O)N2CCN(Cc3ccc4c(c3)OCO4)CC2)O[C@H](OCc2ccc(CO)cc2)C1	12µM*	41	11%	10µM*	4	-20
Nc1c(-c2nc(-c3ccc(Cl)cc3)cs2)c2ccccn2c1C(=O)c1ccc2c(c1)OCO2	·	4	·	·	·	·
O=C(Nc1ccc2c(c1)C(=O)N(c1ccccc1)C2=O)C1CCCO1 (stereo not drawn)	33%	3	11%	15%	32*	33*
Cc1ccc(S(=O)(=O)N(C)CCCC(=O)Nc2ccncc2)cc1	?	-32	5.6µM*	·	-1	-9
Clc1ccc(C2=CSC3=NCCN23)cc1Cl	?	105	-8%	?	-1	-8
Cc1occc1C(=O)O/N=C(\N)c1ccccc1	12µM*	25	7%	-26%	51*	72*
CCOC(=O)Cc1nnc(Nc2ccc(C)cc2)c2ccccc12	10µM*	-21	?	-6%	2	29
O=C(c1ccccc1OC(F)F)N1CCN(S(=O)(=O)c2ccc3c(c2)OCCCO3)CC1	-25%	41	-6%	15µM*	·	·
CN(C)S(=O)(=O)c1ccc(NC(=O)C2CC(=O)N(Cc3ccccc3Cl)C2)cc1 (stereo not drawn)	?	-25	-6%	?	·	·
CC1CCC(NC(=O)COC(=O)C2=NN(c3ccccc3)C(=O)CC2)CC1 (stereo not drawn)	16%	10	11%	-3%	·	·
Cc1cccc(/C=N/NC(=O)c2cccc(Cl)c2)n1	-5%	-20	6%	0%	16*	46
COc1ccc(Cl)cc1NC(=O)CN(C)C1CCCCC1	?	-32	?	?	2	15
CN(CCO)c1cc(NCCCN2CCC(Cc3ccccc3)CC2)c2nonc2c1[N+](=O)[O-]	-7%	15	?	10µM*	10	-3
COc1cccc(-n2c(SCC(=O)N3CCOCC3)nnc2-c2c[nH]c3ccccc23)c1	10µM*	-1	11%	·	-7	-20
N#Cc1c2c(c(NCCOCCO)n3c1nc1ccccc13)CCCC2	-16%	-23	4%	?	5	-25

Screening data (PubChem BioAssay)
